From PubChem
Rab9 promoter act: qHTS Assay for Rab9 Promoter Activators | Huh7 Rab9 promoter-luciferase reporter, luminescence, 24 h | Potency, µM (series often up to 9.22 µM), without a hit: at the top dose activation, negative = inhibition, actives largely listed as activators | hit rate 2.8% among 320,000; note: % of control where 0% means no effect; nearly all actives have a fitted effect of over 60% in size
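Huh7 cells stably carrying a Rab9 promoter-luciferase reporter, 1500 cells per well in OP-MEM I with 10% FBS, treated with compound 24 hours at 37C. Luciferase activity read by luminescence after 10 minutes with Amplite reagent.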
ELG1 genotox: qHTS screen for small molecules that induce genotoxicity in human embryonic kidney (HEK293T) cells expressing luciferase-tagged ELG1; hit rate 1.3% among 330,000; Potency, µM (highest dose often 46 µM), inactives show top-dose activity change, positive = activation, hits mostly activators; HEK293T ELG1-luciferase reporter, luminescence, 16 h; note: % of control where 0% means no effect; nearly all actives have a fitted effect of over 60% in size
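Cells (2,000/well) expressing the ELG1-luciferase fusion are dosed by pin tool and kept 16 hr at 37 °C, 5% CO2. Signal comes from ONE-Glo luciferase reagent after 30 min at room temperature.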
SMN2 splice up: qHTS Assay for Enhancers of SMN2 Splice Variant Expression; HEK293 SMN2-luciferase splicing reporter, luminescence, 30-36 h; Potency, µM (titrated, usually from 46.1 µM), for the others: at the highest dose activity change, positive = activation, most hits filed as activators; hit rate 2.8% among 210,000; note: % of control where 0% means no effect; nearly all actives have a fitted effect of over 55% in size
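qHTS luciferase splicing reporter: luminescence rises when SMN2 exon 7 is included in transfected HEK293 cells. Compound exposure lasted 30-36 h at 37C, with 4.5 mM final sodium butyrate as control, followed by a ONE-Glo read.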
p53 reactivator: qHTS assay for re-activators of p53 using a Luc reporter. H1299 p53-A138V BP100-luciferase reporter, luminescence, 24 h. Potency, µM (series often up to 92.2 µM), for the others: at the highest dose activity change, positive = activation, actives largely listed as activators. hit rate 0.063% among 320,000. AID 504706, 2011; note: % of control where 0% means no effect; nearly all actives have a fitted effect of over 45% in size
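p53-null H1299 cells stably carrying temperature-sensitive p53-A138V and a BP100-luciferase reporter were pinned with compounds (4-point, 1:5 series) and held 24 hrs at 37 deg C. Luminescence was read 10 min after detection reagent.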
FLuc counter: qHTS profiling assay for firefly luciferase inhibitor/activator using purifed enzyme and Km concentrations of substrates (counterscreen for miR-21 project); purified FLuc, Km substrates, luminescence inhibition; hit rate 6.9% among 360,000; Potency, µM (top dose mostly 57.5 µM), inactives show top-dose activity change, negative = inhibition, hits mostly inhibitors; Luciferin 4-monooxygenase (Photinus pyralis), P08659;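 note: plate controls were vehicle for no effect and reference inhibitor for full effect; nearly all actives have a fitted effect of over 55% in size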
Target sequence (P08659 whole entry, looked up): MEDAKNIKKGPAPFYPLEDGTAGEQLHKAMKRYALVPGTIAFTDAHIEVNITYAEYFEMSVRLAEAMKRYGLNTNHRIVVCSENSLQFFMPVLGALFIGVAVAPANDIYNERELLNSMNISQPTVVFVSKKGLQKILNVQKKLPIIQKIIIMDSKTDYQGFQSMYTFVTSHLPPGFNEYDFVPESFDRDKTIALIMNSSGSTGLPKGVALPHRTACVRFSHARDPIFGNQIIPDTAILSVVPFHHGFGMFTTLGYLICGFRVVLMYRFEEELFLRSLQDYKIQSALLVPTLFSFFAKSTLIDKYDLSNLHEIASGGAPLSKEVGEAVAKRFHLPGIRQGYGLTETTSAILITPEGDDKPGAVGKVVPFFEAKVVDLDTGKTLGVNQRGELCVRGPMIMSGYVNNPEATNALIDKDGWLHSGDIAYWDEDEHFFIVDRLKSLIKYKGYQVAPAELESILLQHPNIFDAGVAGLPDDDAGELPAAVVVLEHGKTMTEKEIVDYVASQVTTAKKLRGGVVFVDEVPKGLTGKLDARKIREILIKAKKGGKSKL
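Biochemical qHTS of compounds, final roughly 60 µM downward over six points, against 10 nM purified firefly luciferase using Km concentrations of substrates (10 uM D-luciferin, 10 uM ATP) in Tris acetate pH 7.5 buffer; luminescence output.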
NPC1 promoter act: qHTS Assay for NPC1 Promoter Activators; hit rate 2.4% among 320,000; Huh7 NPC1 promoter luciferase reporter, 24 h; Potency, µM (doses to about 9.22 µM), for the others: at the highest dose activation, hits mostly activators; AID 485313, 2010; note: % of control where 0% means no effect; nearly all actives have a fitted effect of over 60% in size
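In 1536-well qHTS, Huh7 cells harboring an NPC1 promoter–luciferase construct received compound for 24 h; activation was quantified by luminescence following luciferase reagent addition.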
Numbers without * were called inactive; ? = inconclusive; . = no result shown; [ ] = dose if it differs, or a comment. In the library only some 7.4% were active in any assay of this set; here they are far more common. Calls come from the whole dose curve; as a rule, active = well fitted curve in the direction sought with a large enough effect; inconclusive = small, poorly fitted or top-dose-only effect, or another doubt; inactive = no such curve, though single readings can be large; an effect the other way counts as inactive or inconclusive. Potency is the fitted concentration of half-maximal effect.

SMILES | Rab9 promoter act | ELG1 genotox | SMN2 splice up | p53 reactivator | FLuc counter | NPC1 promoter act
CCC12CCN(Cc3ccc(F)cc3)CC1Oc1c(O)cccc12 (centres undefined) | . | . | . | . | 2% | .
CCN1C(=O)C(=Cc2cc(C)n(C3CC3)c2C)C(=O)N(CC)C1=S | 0% | 2% | 0% | -3% | -2% | -4%
O=c1[nH]c(=O)n(-c2ccc(F)cc2)c(O)c1/C=C1\C=Nc2ccccc21 | -4% | -1% | . | -6% | 6% | 1%
Cc1cc(C=C2C(=O)N(C)C(=S)N(C)C2=O)c(C)n1C1CCCC1 | -9% | ? | -14% | 4% | 2.4µM* | 0%
COc1ccc(N=Nc2c(O)[nH]c(=S)[nH]c2=O)cc1 | 1.8µM* | ? | 18µM* | 27% | 6µM* | 1.6µM*
CSSC | . | . | -1% | . | . | .
O=C1C(Cl)=C(Cl)C(=O)C(Cl)=C1Cl | . | . | -8% | . | . | .
CN1CCN(C(=O)COc2ccc3ccccc3c2)CC1 | 16% | 13% | . | 5% | 0% | 4%
CN1C(=O)C(=Cc2ccc(-c3cccc(Cl)c3)o2)C(=O)N(C)C1=O | -5% | 7% | 13% | 3% | ? | 1%
COc1ccccc1NC(=O)c1oc2ccccc2c1NC(=O)c1ccccc1C(F)(F)F | . | . | -6% | . | 11µM* | .
O=C(N/N=C/c1c(O)n(C2CCCCC2)c(=S)[nH]c1=O)c1ccccc1O | 7% | 3%[9.26 µM] | . | ? | 15µM* | 1%
Cc1cc(N2CCOCC2)nc2ccc(NC(=O)CCC(=O)N3CCC4(CC3)OCCO4)cc12 | 19% | 12% | . | ? | 15µM* | 26%
O=c1[nH]c(O)c(N=Nc2ccc3c(c2)OCCO3)c(=O)[nH]1 | 25% | ? | -88% | 24% | 1.5µM* | 26%
O[C@H](CN1CC1)[C@@H](O)CN1CC1 | . | . | -12%[9.22 µM] | . | . | .
Nc1ccccc1C(=O)OCC(=O)N1CCc2ccccc21 | 2.5µM* | 9.2µM* | 35% | ? | 9.5µM* | ?
Cc1nn(Cc2ccccc2Cl)c(Cl)c1C(=O)OCC(=O)NC(=O)NC1CCCCC1 | 0% | -1% | -31% | -4% | -8% | -1%
O=c1[nH]c(=S)[nH]c(O)c1N=Nc1ccc2c(c1)OCO2 | 2.8µM* | ? | 18% | 25% | 4.8µM* | ?
COc1ccc(-c2cc(=NCCCCCC(=O)O)c3cc(C)ccc3o2)cc1 | -6% | ? | 8% | 20% | 3% | -1%
CN(CC(=O)N1CCc2ccccc21)S(=O)(=O)c1cccs1 | 3.5µM* | 10µM* | 11µM* | ? | 12µM* | 2.8µM*
Cc1ccc(S(=O)(=O)CC(=O)c2cc(C)c(OC(=O)N(C)C)c(C)c2)cc1 | -4% | 3% | -13% | -2% | -12% | 2%
CCC12CCN(CCc3ccc([N+](=O)[O-])cc3)CC1Oc1c(O)cccc12 (centres undefined) | . | . | . | . | 2% | .
CCCCc1nn2c(=O)cc(COC(=O)Cc3ccccc3)nc2s1 | . | . | . | . | -2% | .
CC(Cc1ccccc1)NC(=O)NC(C)Cc1ccccc1 (centres undefined) | 2.8µM* | 12µM* | . | ? | 13µM* | ?
CC(C)(C)c1ccc(C(=O)Nc2ccc3nc(SCC(=O)N4CCCC4)sc3c2)cc1 | . | . | . | . | 7.6µM* | .
Cc1cc(/C=C2\C(=O)NC(=S)N(C)C2=O)c(C)n1C1CCCCC1 | -4% | ? | 1% | 8% | 0.48µM* | -2%
O=C(c1ccccc1)N1CCC2(CC1)OCCO2 | 0% | 0% | . | -1% | 1% | -4%
O=c1[nH]c(=S)[nH]c(O)c1N=Nc1ccc(OC(F)F)cc1 | 2µM* | ? | 13µM* | ? | 5.4µM* | ?
O=C(Nc1ccc2c(c1)OCCO2)c1cccn(Cc2ccccc2)c1=O | . | . | . | . | 11µM* | .
Cc1cc(NC(=O)c2cccn(Cc3cccc(Cl)c3)c2=O)no1 | . | . | . | . | -1% | .
COc1cccc(-n2c(=S)[nH]c3ccccc3c2=O)c1 | 2% | 7% | 9% | 0% | 3% | 0%
